Calls of active or inactive are those of the source. The calls were made as follows: active = hit-call score of the fitted dose curve at least 0.9, where 1 is the maximum; inactive = score below 0.9.
Experiment: ATG_TA_CIS: Attagene CIS-FACTORIAL HepG2 Assay for human TA Basal Promoter (AID 2282964)
Conditions: HepG2 Attagene CIS-factorial TA basal promoter reporter; actives raise or lower the signal
Summary of the method: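 Cis-factorial format in HepG2: reporters report endogenous factors, not chimeric Gal4 fusions. After 24 h treatment, reporter transcripts were measured by RT-PCR-capillary electrophoresis fluorescence, analysed bidirectionally versus DMSO.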

| SMILES | outcome | AC50 |
| --- | --- | --- |
| COCCOCCOCCOCCOCCO | inactive |  |
| O=C(O)CCCCC1CCSS1 (centres undefined) | inactive |  |
| C#C[C@]1(O)CC[C@H]2[C@@H]3CCC4=Cc5oncc5C[C@]4(C)[C@H]3CC[C@@]21C |  | 8.11 µM (active) |
| O=C(O)COCCN1CCN(C(c2ccccc2)c2ccc(Cl)cc2)CC1 (centres undefined) | inactive |  |
| CCCCN | inactive |  |
| COC(=O)Cc1cccc2ccccc12 | inactive |  |
| O=Nc1ccc(Nc2ccccc2)cc1 | inactive |  |
| CC(C)=CCC[C@](C)(O)[C@@H]1CC=C(C)CC1 | inactive |  |
| CCN(CC)c1ccc2c(-c3ccccc3C(=O)O)c3ccc(=[N+](CC)CC)cc-3oc2c1 | inactive |  |
| CC(=O)[O][Al][O]C(C)=O | inactive |  |
| Cc1cccc(Nc2ccccc2C(=O)O)c1C | inactive |  |

Experiment: ATG_TCF_b_cat_CIS: Attagene CIS-FACTORIAL HepG2 Assay for human T-Cell-Factor with beta-catenin (TCF/b-cat) (AID 2282965)
Conditions: HepG2 TCF/beta-catenin cis-reporter transcription, actives raise or lower the signal
Summary of the method: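 Endogenous transcription factor activity is captured through cis-promoter reporter constructs transiently introduced into human HepG2 liver cells. Induced reporter mRNA is measured after 24 h and fitted bidirectionally relative to DMSO.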

| SMILES | outcome | AC50 |
| --- | --- | --- |
| CCOc1ccccc1OCC | inactive |  |
| c1ccc2[nH]ccc2c1 | inactive |  |
| CC(=O)O[C@H](CC(=O)[O-])C[N+](C)(C)C | inactive |  |
| CCN(CC)c1ccc(C(=C2C=CC(=[N+](CC)CC)C=C2)c2ccc(S(=O)(=O)O)cc2S(=O)(=O)[O-])cc1 | inactive |  |
| CCCCCCCCCCCCCOS(=O)(=O)O | inactive |  |
| [Ca+2] | inactive |  |
| c1cc(C(c2ccc(OCC3CO3)cc2)c2ccc(OCC3CO3)cc2)ccc1OCC1CO1 (centres undefined) |  | 8.93 µM (active) |
| CCn1c2ccccc2c2cc(N)ccc21 | inactive |  |
| C=C[C@@H](C)CCC=C(C)C | inactive |  |
| O=C(O)CN(CCN(CC(=O)O)CC(=O)O)CCN(CC(=O)O)CC(=O)O | inactive |  |
| COC(=O)OC | inactive |  |
| Cc1c(Cl)c(=O)oc2cc(O)ccc12 | inactive |  |
| O=Cc1ccc(F)cc1 | inactive |  |
| C=C(C)C(=O)O | inactive |  |
| CC(C)OP(=O)(CP(=O)(OC(C)C)OC(C)C)OC(C)C | inactive |  |
| CCCCOCCOCCOCCOCCO | inactive |  |
| COc1ccc(Nc2ccccc2)c(C)c1 | inactive |  |
| CCCC(C)C=O (centres undefined) | inactive |  |
| CC(=O)Nc1ccccc1O | inactive |  |

| SMILES | outcome | AC50 |
| --- | --- | --- |
| COc1cc(C(C)(C)C)c(O)c(C(C)(C)C)c1 | inactive |  |
| CCCC(=O)C(C)=O | inactive |  |
| O=C(O)c1cn(C2CC2)c2cc(N3CCNCC3)c(F)cc2c1=O | inactive |  |
| Cc1ccc2ccccc2n1 | inactive |  |
| CC(C)=CCCC(C)=CCCC(C)=CCO | inactive |  |
| O=C(Nc1ccccc1)c1cc([N+](=O)[O-])ccc1Cl | inactive |  |
| N#Cc1ccccc1 | inactive |  |
| C[C@H]1C[C@@H]2[C@H]([C@@H](O)C[C@@]3(C)[C@H]2CC[C@]3(O)C(=O)CO)[C@@]2(C)C=CC(=O)C=C12 | inactive |  |
| COCCOCCOCCOCCOCCO | inactive |  |
| O=C(O)CCCCC1CCSS1 (centres undefined) | inactive |  |
| C#C[C@]1(O)CC[C@H]2[C@@H]3CCC4=Cc5oncc5C[C@]4(C)[C@H]3CC[C@@]21C |  | 22 µM (active) |
| O=C(O)COCCN1CCN(C(c2ccccc2)c2ccc(Cl)cc2)CC1 (centres undefined) | inactive |  |
| CCCCN | inactive |  |
| COC(=O)Cc1cccc2ccccc12 | inactive |  |
| O=Nc1ccc(Nc2ccccc2)cc1 |  | 20.9 µM (active) |
| CC(C)=CCC[C@](C)(O)[C@@H]1CC=C(C)CC1 | inactive |  |
| CCN(CC)c1ccc2c(-c3ccccc3C(=O)O)c3ccc(=[N+](CC)CC)cc-3oc2c1 |  | 30.8 µM (active) |
| CC(=O)[O][Al][O]C(C)=O | inactive |  |
| Cc1cccc(Nc2ccccc2C(=O)O)c1C |  | 19.8 µM (active) |

— PubChem BioAssay (EPA / NIEHS)
